# Measured values from PubChem BioAssay AID623911 (Vanderbilt High Throughput Screening Facility, 2012).
# Screen size: about 2,100 compounds; about 770 (37%) were called active.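 Rule for the calls: active = by-eye trace score of 1 for enhancers or -1 for inhibitors, so actives lie on both sides (some results past the limit were not filed as active); inactive = score 0, or 3 fluorescent, or 4 baseline rise.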 The list shows a part of the results.
# Target: G protein-activated inward rectifier potassium channel 2 (Homo sapiens) + G protein-activated inward rectifier potassium channel 1 (Homo sapiens) (UniProt P48051+P48549)
# Sequence (P48051 whole entry, looked up): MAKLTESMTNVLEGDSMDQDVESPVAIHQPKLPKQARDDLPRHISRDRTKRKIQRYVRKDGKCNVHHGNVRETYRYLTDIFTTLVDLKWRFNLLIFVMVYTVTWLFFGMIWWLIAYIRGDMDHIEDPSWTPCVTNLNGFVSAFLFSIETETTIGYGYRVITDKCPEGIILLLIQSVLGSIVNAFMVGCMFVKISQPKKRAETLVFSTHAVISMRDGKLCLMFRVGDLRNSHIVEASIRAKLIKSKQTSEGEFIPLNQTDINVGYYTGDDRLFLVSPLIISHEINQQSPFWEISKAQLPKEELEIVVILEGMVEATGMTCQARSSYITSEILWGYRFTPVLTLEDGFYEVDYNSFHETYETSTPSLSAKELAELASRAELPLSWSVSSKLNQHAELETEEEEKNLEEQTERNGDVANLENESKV
# Sequence (P48549 whole entry, looked up): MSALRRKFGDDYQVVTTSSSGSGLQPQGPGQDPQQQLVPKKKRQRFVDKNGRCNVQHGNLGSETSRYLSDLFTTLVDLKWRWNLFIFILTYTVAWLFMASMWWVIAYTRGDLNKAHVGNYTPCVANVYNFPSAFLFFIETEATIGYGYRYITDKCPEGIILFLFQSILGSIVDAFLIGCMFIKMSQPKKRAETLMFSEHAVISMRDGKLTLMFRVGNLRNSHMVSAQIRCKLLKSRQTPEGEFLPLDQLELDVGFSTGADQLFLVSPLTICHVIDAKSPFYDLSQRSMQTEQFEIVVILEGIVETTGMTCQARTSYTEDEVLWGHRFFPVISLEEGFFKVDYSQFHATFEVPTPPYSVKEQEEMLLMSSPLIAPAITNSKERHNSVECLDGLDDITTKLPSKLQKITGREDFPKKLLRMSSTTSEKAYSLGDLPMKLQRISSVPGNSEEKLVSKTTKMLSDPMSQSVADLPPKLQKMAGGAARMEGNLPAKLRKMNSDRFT
# Assay: GIRK1/2 thallium flux modulators, retest, confirmation, cell-based, HEK293 rmGlu8/hGIRK1/2, FluoZin-2 (AID 623911)
# Details: HEK293 rmGlu8/hGIRK1/2, thallium flux FluoZin-2; actives lie on both sides; glutamate co-added at its EC20 level
row,Compound,manual score
1,O=C(NNC(=O)c1sccc1-n1cccc1)c1ccc(Cl)cc1,1 (active)
2,CC(C)(C)C(=O)/C=c1\[nH]c(=O)/c(=C\c2ccc(F)cc2)s1,0 (inactive)
3,O=C(N/N=C1/C(=O)c2cccc3cccc1c23)c1ccc(Cl)cc1,1 (active)
4,CC(=O)c1cccc(NC(=O)CCOc2ccccc2)c1,0 (inactive)
5,Cc1cccc(N2C(N)=NC(N)=NC23CCCCC3)c1,0 (inactive)
6,CN(C)S(=O)(=O)N(CC(=O)Nc1ccc2ccccc2c1)c1ccccc1,1 (active)
7,COc1ccc(/C=C/C(=O)N2CCN(S(=O)(=O)/C=C/c3ccccc3)CC2)cc1OC,0 (inactive)
8,O=c1c2cc(Br)ccc2nc(-c2cccc(C(F)(F)F)c2)n1O,1 (active)
9,COC(=O)c1c(NS(=O)(=O)c2ccc(C)cc2)sc2c1CCC(C)C2 (stereo not drawn),0 (inactive)
10,O=C(CSCc1ccc(Br)cc1)N=Nc1c(O)[nH]c2ccccc12,0 (inactive)
11,CCCCCC(=O)NC(=S)NNC(=O)c1ccc([N+](=O)[O-])cc1,1 (active)
12,COc1ccccc1NC(=S)NCCc1ccc(Cl)cc1,0 (inactive)
13,CCN(CC)C(=O)COc1ccc2oc(C)c(C(=O)OC)c2c1,0 (inactive)
14,O=C(NC(=S)N1CCCc2ccccc21)c1ccc([N+](=O)[O-])cc1,1 (active)
15,COc1cc(C)ccc1OCCOc1cc(C)ccc1Cl,0 (inactive)
16,Cc1cccc(-n2c(C)nc3sccc3c2=O)c1,0 (inactive)
17,COc1cccc(NC(=O)NCCCSC2CCCCC2)c1,1 (active)
18,COc1ccc(-c2c3c([nH]c(=S)c2C#N)CCC3)cc1,0 (inactive)
19,N/C(=N\OC(=O)Cc1ccccc1)c1ccc(Br)cc1,0 (inactive)
20,Cc1ccc(NC(=O)CSC(N)=O)cc1Cl,1 (active)
21,CNC(=S)N/N=C1\C(=O)c2cccc3cccc1c23,1 (active)
22,Oc1ccc2ccc3cccc[n+]3c2c1,3 (inactive)

row,Compound,manual score
1,CCN(CC(=O)c1c(N)n(C)c(=O)n(C)c1=O)c1cccc2ccccc12,0 (inactive)
2,Cc1ccc(OCC(O)Cn2c(=N)n(Cc3ccccc3)c3ccccc32)cc1 (stereo not drawn),-1 (active)
3,O=C(C1CCCN1S(=O)(=O)c1cccc2cccnc12)N1CCc2ccccc21 (stereo not drawn),0 (inactive)
4,CCOc1ccc(-c2nc(-c3cccnc3)no2)cc1OCC,0 (inactive)
5,COc1cc(OC)c(NC(=O)CCNC(=O)Cn2cnc3ccccc3c2=O)cc1Cl,0 (inactive)
6,Cc1ccc(OCC(=O)NNC(=O)C(=O)NC(C)(C)C)cc1,1 (active)
7,CN(C)S(=O)(=O)c1ccc(C(=O)Nc2nnc(-c3ccc4c(c3)CCCC4)o2)cc1,0 (inactive)
8,CN1CCN(CC(=O)N2c3ccccc3C(C)(c3ccccc3)CC2(C)C)CC1 (stereo not drawn),-1 (active)
9,Fc1ccc(/C=N/n2c(-c3cccs3)n[nH]c2=S)cc1,1 (active)
10,CCN(CC)c1ccc2cc(-c3nnc(-c4ccccc4)o3)c(=O)oc2c1,3 (inactive)
11,COc1cccc(/C=N/n2c(-c3cccs3)n[nH]c2=S)c1,1 (active)
12,Cc1cnc(NC(=O)CSc2nc3ccccc3c(=O)[nH]2)s1,0 (inactive)
13,Cc1ccc(C)c(C(=O)c2c(C)nc3sccn23)c1,-1 (active)
14,CCCOc1ccc(C(=O)NNC(=S)NC(=O)CC)cc1,1 (active)
15,Clc1ccc(OCCn2ccnc2)c(Cl)c1,0 (inactive)
16,C=CCn1c(SCC(=O)Nc2sccc2C(N)=O)nc2ccc(Cl)cc2c1=O,0 (inactive)
17,O=C(NC(=S)N1CCc2ccccc21)c1ccccc1,1 (active)
18,O=C(Nc1nnc(-c2ccc3c(c2)CCCC3)o1)c1ccccc1Cl,1 (active)
19,CCCn1c(=O)c2ccccc2n2c(SCC(=O)N3CCc4ccccc4C3)nnc12,-1 (active)
20,Oc1c(Cl)cc(Cl)c2c1NCCC2,0 (inactive)
21,CC12CC3CC(C)(C1)CC(C(=O)NC(=S)N1CCOCC1)(C3)C2,0.5 (inactive)
22,COC(=O)c1ccc(NC(=O)CSc2nnc(COc3ccccc3)n2C)cc1,3 (inactive)

row,Compound,manual score
1,CCNS(=O)(=O)c1cc(S(C)(=O)=O)ccc1Cl,0 (inactive)
2,Cc1cc(O)c(C(C[N+](=O)[O-])c2ccc(Cl)cc2Cl)c(=O)o1 (stereo not drawn),0 (inactive)
3,CS(=O)(=O)N(CCc1ccccc1)CC(=O)NCc1ccc2c(c1)OCO2,0 (inactive)
4,O=C(Nc1ccc(N2CCCCC2)c(Cl)c1)c1ncn[nH]1,0 (inactive)
5,O=C(Oc1c(Cl)cc(Cl)c2cccnc12)c1ccco1,1 (active)
6,COc1ccc(-c2cc(C(F)(F)F)c3c(n2)sc2c(O)cc(=O)[nH]c23)c(OC)c1,-0.5 (inactive)
7,CCCOc1ccc(/C=N/NC(=O)C(=O)Nc2ccccn2)cc1,0 (inactive)
8,COc1ccccc1-n1cnnc1SCC(=O)c1cc(C)n(Cc2cccs2)c1C,-1 (active)
9,S=C1Nc2ccccc2Sc2ccc(Cl)cc21,0 (inactive)
10,CCOC(=O)c1ccc(NC(=S)NC2CCCC2)cc1,1 (active)
11,Cc1ccc(-c2c(C)sc(NC(=O)C3C4CCC(O4)C3C(=O)O)c2C(=O)OC(C)C)cc1 (stereo not drawn),0 (inactive)
12,Cc1ccccc1-c1nc(CN2CCC(C(=O)NCCCN3CC(C)CC(C)C3)CC2)c(C)o1 (stereo not drawn),-1 (active)
13,C/C(=N\NC(=S)NCCc1ccccc1)c1cccs1,3 (inactive)
14,CCc1ccc2c(c1)c(N=NC1=NC(=O)CS1)c(O)n2C,1 (active)
15,CCOc1ccc(NC(=O)CCC(=O)c2ccc(-c3ccccc3)cc2)cc1,0 (inactive)
16,O=S(=O)(c1ccccc1)N1CCN(C(=S)Nc2ccc(F)cc2)CC1,0 (inactive)
17,Cc1ccc(C)n1-c1ccc(C(=O)NN)cc1,0 (inactive)
18,N#CC(c1cccc(Cl)c1)c1ccc2c(C(F)(F)F)cc(C(F)(F)F)nc2n1 (stereo not drawn),0 (inactive)
19,Cc1nnc2n(C3CCCCC3)c(=O)c3c4c(sc3n12)COC(C)(C)C4,0 (inactive)
20,CCN(CC)CC(O)COc1ccccc1C(=O)CCc1ccccc1 (stereo not drawn),-1 (active)
21,CCC1(C)OCC(Cn2c3ccccc3c3ccccc32)O1 (stereo not drawn),0 (inactive)
22,CCOC(=O)C1=C(CC)Nc2ccccc2N=C1NC(=O)c1ccc(S(=O)(=O)N(C)C)cc1,0 (inactive)

row,Compound,manual score
1,CCc1ccc2c(c1)C1(NN=C(c3ccc(C)cc3)S1)C(=O)N2 (stereo not drawn),0 (inactive)
2,CN(C)c1ccc(/C=N\NC(=S)SCN2C(=O)C3CCC(C)(C2=O)C3(C)C)cc1 (stereo not drawn),0 (inactive)
3,Oc1c(N=Nc2ccccn2)ccc2ccccc12,1 (active)
4,CCCCN(CCCC)c1ccc(C(=O)c2ccccc2C(=O)O)c(O)c1,0 (inactive)
5,Cc1cccc(N2CCN(C(=O)c3ccc(Cl)c(S(=O)(=O)N4CCc5ccccc5C4)c3)CC2)c1C,0 (inactive)
6,O=C(NNc1ccccc1Br)C(=O)n1ccc2ccccc21,0 (inactive)
7,CN(c1ccccc1)S(=O)(=O)c1ccc(NC(=S)NC(=O)c2ccccc2)cc1,0 (inactive)
8,Cc1ccc(-c2nnn(CC(=O)NC3CC4CCC3C4)n2)cc1 (stereo not drawn),1 (active)
9,CC1CCCC(NC(=O)Nc2cccs2)C1C (stereo not drawn),1 (active)
10,CCN=c1scc(-c2ccco2)n1/N=C/c1ccc(O)cc1,0 (inactive)
11,CC1CCC(n2c(=S)[nH]c3ccccc3c2=O)CC1 (stereo not drawn),0.5 (inactive)
12,CCOC(=O)c1cnc(SCC(=O)Nc2nc(C)c(C)s2)nc1N,0 (inactive)
13,CCOc1ccc(-c2cc(C)n3nc(C(N)=O)cc3n2)cc1,0 (inactive)
14,CCc1cc(C(N)=O)c(NC(=O)c2ccc(OC)cc2)s1,0 (inactive)
15,COc1ccc(OCC(=O)NNC(=O)C(=O)Nc2ccc(C)cc2)cc1,1 (active)
16,O=P(CCCCCCCCCP(=O)(c1ccccc1)c1ccccc1)(c1ccccc1)c1ccccc1,-1 (active)
17,CCCN(CCC)C(=S)NC(=O)c1ccc(-c2ccccc2)cc1,1 (active)
18,C=CCNC(=S)Nc1sc2c(c1C(=O)OCC)CC(C(C)C)OC2 (stereo not drawn),1 (active)
19,O=C1CC(c2ccco2)Sc2nc3ccccc3n21 (stereo not drawn),0 (inactive)
20,CC(C)CCn1c(CN2CCN(Cc3ccccc3)CC2)nc2c1c(=O)[nH]c(=O)n2C,-1 (active)
21,CCOC(=O)Cn1c(=O)oc2cc(S(=O)(=O)Nc3ccc(N(CC)CC)cc3C)ccc21,0 (inactive)
22,CCOC(=O)c1oc2nc(C(C)C)c3c(c2c1N)CC(C)(C)OC3,0 (inactive)

row,Compound,manual score
1,O=C(NC1CC1)c1ccc(CSCc2cccc(F)c2)o1,0 (inactive)
2,O=C(CSc1nc2ccccc2n1CCc1ccccc1)N1CCOCC1,0 (inactive)
3,CS(=O)(=O)Nc1ccc(C2=NN(C(=O)C3CCCCC3)C(c3cccs3)C2)cc1 (stereo not drawn),-0.5 (inactive)
4,CCOC(=O)CN(C(=O)CSc1nnc(Cc2ccccc2)n1-c1ccc(C)cc1)c1ccccc1,-1 (active)
5,CCOc1ccc(C(=O)CN2CCN(S(=O)(=O)c3ccc(Br)cc3)CC2)cc1,0 (inactive)
6,COc1ccc(Cn2nnnc2C(c2ccc(F)cc2)N2CCN(C3CCCC3)CC2)cc1 (stereo not drawn),-1 (active)
7,Cc1ccc(C(=O)CC(=O)COc2ccc(Cl)cc2)cc1,0 (inactive)
8,CN(C)CCCOc1nc2c(c(=O)n(C)c(=O)n2C)n1C,0 (inactive)
9,CCOc1cccc(C(=O)NC(=S)Nc2ccccc2)c1,0 (inactive)
10,CN(C)S(=O)(=O)c1cccc(NC(=S)Nc2ccc(Cl)cc2Cl)c1,1 (active)
11,COc1ccccc1OCC(O)Cn1c(=N)n(Cc2ccccc2)c2ccccc21 (stereo not drawn),-1 (active)
12,O=C(/C=C/c1ccccc1)NC(NC(=S)Nc1cc(Cl)ccc1Cl)C(Cl)(Cl)Cl (stereo not drawn),1 (active)
13,CCOC(=O)CC1=C(C(=O)OCC)C(c2cccs2)C(C#N)=C(N)O1 (stereo not drawn),0 (inactive)
14,CCOC(=O)C1=C(O)C(=O)N(c2ccc(S(N)(=O)=O)cc2)C1c1ccccc1 (stereo not drawn),0 (inactive)
15,COC(=O)C1=C(C)NC(=O)/C1=C\c1ccco1,0 (inactive)
16,COc1cccc(OCCc2c(C)n[nH]c2C)c1,0 (inactive)
17,S=C(NCc1ccc(Cl)cc1Cl)Nc1ccccc1,1 (active)
18,CN(C(=O)c1cccnc1)c1nnc(-c2cnccn2)s1,0 (inactive)
19,Cc1ccccc1-c1nc(CN2CCC(C(=O)NCc3ccco3)CC2)c(C)o1,-1 (active)
20,Cc1cccc(C(=O)NC(=S)NNC(=O)c2cccs2)c1,1 (active)
